For some of these results: Measured potencies and affinities stand elsewhere. Calls of active or inactive are those of the source. Unless noted, no rule for the calls is given here.
Columns and labels:
[1] = kinase inhibitors against Plasmodium liver-stage infection, cell-based, known kinase inhibitor set, luminescence, hepatoma host viability (AID 624392); details: Plasmodium liver stage in hepatoma cells, luciferase luminescence, concentration not given here; liver cell % of control: measured here: host liver cell viability; parasite % of control: stronger effect = lower value;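 also: infected cells incubated roughly two days before readout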
[2] = modulators of glucocorticoid suppression of NF-kB, cell-based, luciferase, IL-1B stimulus, dexamethasone (AID 624486); details: NF-kB luciferase reporter, IL-1B + dexamethasone, luminescence; percent of negative control (+Dex): actives lie on both sides, concentration not given here; z-score: measured here: IL-1B alone, no Dex;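 as to percent of negative control (+Dex): 100% = mean signal of vehicle control wells on the plate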
[3] = molecular target: Cellular tumor antigen p53 (Homo sapiens) (UniProt P04637); experiment: kinase inhibitors altering GFP-p53 stability in HPV16-positive cells, imaging, known kinase inhibitor set, EGFP/DsRed ratio (AID 1053116); details: stronger effect = higher value; EGFP object count: measured here: GFP-p53 positive objects count;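 also: cells exposed to compounds for 24 h at 37 °C before reading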
Chain of Cellular tumor antigen p53 (Homo sapiens) (P04637 whole entry, looked up): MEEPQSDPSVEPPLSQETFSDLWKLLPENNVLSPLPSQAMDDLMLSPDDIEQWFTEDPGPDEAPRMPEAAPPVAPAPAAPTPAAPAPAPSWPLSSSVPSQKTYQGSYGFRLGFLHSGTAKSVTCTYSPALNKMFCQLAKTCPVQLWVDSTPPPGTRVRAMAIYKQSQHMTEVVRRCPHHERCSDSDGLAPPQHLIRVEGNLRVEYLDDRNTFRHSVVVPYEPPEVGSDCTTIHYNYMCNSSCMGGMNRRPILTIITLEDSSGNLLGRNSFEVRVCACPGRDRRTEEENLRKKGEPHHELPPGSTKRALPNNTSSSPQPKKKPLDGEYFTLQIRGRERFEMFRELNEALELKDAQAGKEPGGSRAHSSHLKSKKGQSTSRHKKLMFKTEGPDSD

[4] = IRF3 reporter activation in THP-1 macrophages, cell-based, PMA-stimulated THP-1, luminescence (AID 1053176); details: PMA-differentiated THP-1, IRF3 reporter luminescence; stronger effect = higher value
[5] = kinase inhibitors altering Pseudomonas killing of worms, whole organism (AID 651566);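 also: tested at 14 µM; sign flipped so higher z means a lower ratio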; details: C. elegans killed by P. aeruginosa, survival ratio
[6] = activators of macrophage pro-inflammatory response, cell-based, murine, luminescence (AID 652131); details: murine macrophage pro-inflammatory reporter, stronger effect = higher value
[7] = survival rescue of mitochondrial mutant cells in low glucose, primary screen, MELAS cybrids, Rieske KO mouse fibroblasts, CellTiter-Glo (AID 1508586;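 active = mean z-score across replicates of 1.96 or higher in either the MELAS or the Rieske mutant cell line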;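 also: z relative to plate mean and SD of compound and empty wells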)
[8] = antimalarial activity against Dd2 strain (AID 2302;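 active = growth inhibition above 50% at the single 2 µM test dose, taken to imply half-maximal potency below 2 µM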;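 also: 0% = DMSO untreated growth and 100% = chloroquine plus artemisinin killed control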); details: P. falciparum Dd2 in RBCs, LDH growth readout, 72 h; at 2 µM; stronger effect = higher value
[9] = HepG2 cytotoxicity, primary screen, cytotoxicity control for P. falciparum antimalarial project, cell-based, ATP luminescence (AID 2303;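 active = inhibition above 50%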;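 also: 0% = DMSO wells and 100% = digitonin-killed cells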); details: HepG2 viability, 24-48 h, at 10 µM, stronger effect = higher value
[10] = molecular target: L-lactate dehydrogenase (Plasmodium falciparum (isolate CDC / Honduras)) (UniProt Q27743); experiment: PfLDH activity inhibition – cell lysate, 3D7 strain, counter-screen for P. falciparum growth inhibition project (AID 2304);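 also: 0% = vehicle and 100% = reference inhibitor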; details: P. falciparum 3D7 crude extract, LDH APAD/NBT absorbance; at 2 µM; stronger effect = higher value
Chain of L-lactate dehydrogenase (Plasmodium falciparum (isolate CDC / Honduras)) (Q27743 whole entry, looked up): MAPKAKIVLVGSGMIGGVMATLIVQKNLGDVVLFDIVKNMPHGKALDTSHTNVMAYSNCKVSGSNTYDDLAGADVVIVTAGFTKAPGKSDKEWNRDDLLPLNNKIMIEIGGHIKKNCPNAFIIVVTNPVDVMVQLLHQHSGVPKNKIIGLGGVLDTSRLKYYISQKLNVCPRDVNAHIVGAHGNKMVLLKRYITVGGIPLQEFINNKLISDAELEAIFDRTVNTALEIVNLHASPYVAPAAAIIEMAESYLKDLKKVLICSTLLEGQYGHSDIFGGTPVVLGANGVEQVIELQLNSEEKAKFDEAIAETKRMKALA

[11] = inhibition of 3D7 malaria parasite growth – strain 3D7 (AID 2306);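 also: 0% = DMSO wells and 100% = chloroquine plus artemisinin control wells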; details: P. falciparum 3D7 erythrocytic growth, LDH absorbance, 72 h; at 2 µM; stronger effect = higher value
[12] = molecular target: Calcium-dependent protein kinase 1 (Plasmodium falciparum (isolate 3D7)) (UniProt P62344); experiment: PfCDPK1 kinase inhibitors, biochemical, TCAMS library (AID 1159585; cut-off not given, nearly all actives have IC50 up to about 0.98 µM;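 also: inhibitors leave more ATP so luminescence rises with inhibition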); details: recombinant PfCDPK1, Kinase-Glo ATP depletion luminescence
Chain of Calcium-dependent protein kinase 1 (Plasmodium falciparum (isolate 3D7)) (P62344 whole entry, looked up): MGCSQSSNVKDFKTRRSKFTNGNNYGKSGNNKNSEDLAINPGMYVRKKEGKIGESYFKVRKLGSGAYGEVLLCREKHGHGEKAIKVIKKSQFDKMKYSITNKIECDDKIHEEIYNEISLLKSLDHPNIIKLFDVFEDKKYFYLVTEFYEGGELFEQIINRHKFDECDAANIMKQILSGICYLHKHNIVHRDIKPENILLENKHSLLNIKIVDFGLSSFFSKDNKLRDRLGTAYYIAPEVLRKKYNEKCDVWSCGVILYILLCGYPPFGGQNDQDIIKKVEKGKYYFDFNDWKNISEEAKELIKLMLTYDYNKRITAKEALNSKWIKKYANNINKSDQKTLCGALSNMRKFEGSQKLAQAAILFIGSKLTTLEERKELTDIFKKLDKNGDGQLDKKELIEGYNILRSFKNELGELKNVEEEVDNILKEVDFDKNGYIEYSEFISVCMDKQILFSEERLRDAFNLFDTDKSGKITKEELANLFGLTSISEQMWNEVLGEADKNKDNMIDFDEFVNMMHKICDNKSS

[13] = molecular target: Plasmodium falciparum protein kinase 6 (PK6, PF3D7_1337100) (UniProt Q8IDW1); experiment: PfPK6 kinase inhibitors, biochemical, TCAMS library (AID 1159586); details: recombinant PfPK6, Kinase-Glo ATP depletion luminescence
Chain of Plasmodium falciparum protein kinase 6 (PK6, PF3D7_1337100) (Q8IDW1 1-305): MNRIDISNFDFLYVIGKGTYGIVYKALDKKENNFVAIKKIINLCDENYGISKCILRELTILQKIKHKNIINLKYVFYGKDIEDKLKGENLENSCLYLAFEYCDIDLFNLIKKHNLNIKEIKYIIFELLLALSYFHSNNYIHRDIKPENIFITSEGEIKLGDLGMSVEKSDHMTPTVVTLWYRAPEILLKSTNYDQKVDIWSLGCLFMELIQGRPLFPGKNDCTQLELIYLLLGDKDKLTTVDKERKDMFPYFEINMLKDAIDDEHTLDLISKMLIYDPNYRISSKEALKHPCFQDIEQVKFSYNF

[14] = molecular target: Protein kinase 7 (PK7), Plasmodium falciparum 3D7 (PF3D7_0213400) (UniProt Q7YTF7); experiment: inhibition of Plasmodium PK7 catalytic activity – biochemical, TCAMS antimalarial set, Kinase-Glo luminescence (AID 1159587); details: recombinant PfPK7, Kinase-Glo ATP depletion luminescence
Chain of Protein kinase 7 (PK7), Plasmodium falciparum 3D7 (PF3D7_0213400) (Q7YTF7 1-343): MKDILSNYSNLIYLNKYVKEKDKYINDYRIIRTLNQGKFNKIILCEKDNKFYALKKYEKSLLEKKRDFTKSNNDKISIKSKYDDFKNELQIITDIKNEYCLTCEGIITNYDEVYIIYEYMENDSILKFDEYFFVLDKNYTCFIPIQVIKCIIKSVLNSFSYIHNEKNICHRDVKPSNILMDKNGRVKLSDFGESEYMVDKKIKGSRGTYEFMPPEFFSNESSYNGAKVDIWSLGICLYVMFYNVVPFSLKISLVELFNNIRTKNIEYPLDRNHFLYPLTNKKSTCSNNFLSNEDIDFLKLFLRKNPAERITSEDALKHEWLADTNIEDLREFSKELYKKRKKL

[15] = molecular target: Calcium-dependent protein kinase 4 (Plasmodium falciparum (isolate 3D7)) (UniProt Q8IBS5); experiment: PfCDPK4 kinase inhibitors, biochemical, TCAMS library (AID 1159588; cut-off not given, nearly all actives have IC50 up to about 0.91 µM); details: recombinant PfCDPK4, Kinase-Glo ATP depletion luminescence
Chain of Calcium-dependent protein kinase 4 (Plasmodium falciparum (isolate 3D7)) (Q8IBS5 whole entry, looked up): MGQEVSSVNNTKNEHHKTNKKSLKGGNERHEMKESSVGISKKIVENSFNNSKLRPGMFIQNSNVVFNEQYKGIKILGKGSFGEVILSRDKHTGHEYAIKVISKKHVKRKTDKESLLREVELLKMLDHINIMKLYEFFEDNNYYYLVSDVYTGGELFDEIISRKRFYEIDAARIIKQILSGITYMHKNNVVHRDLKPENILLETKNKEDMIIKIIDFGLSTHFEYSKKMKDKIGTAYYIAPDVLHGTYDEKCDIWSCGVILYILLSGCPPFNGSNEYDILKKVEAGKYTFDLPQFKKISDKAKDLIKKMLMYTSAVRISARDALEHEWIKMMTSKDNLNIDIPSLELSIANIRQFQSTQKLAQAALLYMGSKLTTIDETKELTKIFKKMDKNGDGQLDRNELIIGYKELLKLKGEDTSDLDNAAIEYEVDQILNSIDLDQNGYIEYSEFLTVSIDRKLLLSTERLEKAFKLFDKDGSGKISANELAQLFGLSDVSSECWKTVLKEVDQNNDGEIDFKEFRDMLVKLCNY

[16] = stimulators of nuclear beta-catenin in C2C12, primary screen, imaging, WNT3A-conditioned medium, mouse C2C12, NPC library (AID 1117326; in the data active = nuclear beta-catenin stimulation mostly above about 4.2%, no sharp cut-off; inactive = mostly below about 10%); details: stronger effect = higher value
[17] = stimulators of insulin release from INS-1E, primary screen, cell-based, 5 mM glucose, NPC library (AID 1117329;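 active = compound raises insulin release from rat beta cells at 5 mM glucose, no numeric limit stated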); details: rat INS-1E insulin secretion, at 10 µM, stronger effect = higher value
[18] = growth inhibition of GSK3B-pretreated HCT116 cells – cell-based, CellTiter-Glo, 0.2 to 20 µM (AID 1117336;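 active = compounds lowering colon cancer cell viability after pretreatment blocking the GSK3B kinase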); details: HCT116 viability after GSK3B inhibitor, at 20 µM, stronger effect = higher value
[19] = inhibition of endothelial tube formation, primary screen, imaging, VEGF stimulated, CD31 staining, tube area, NPC library (AID 1117340;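 active = compound that reduces growth-factor-driven endothelial tube area in a mixed cell culture, no cutoff stated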); details: VEGF-stimulated ADSC/ECFC co-culture, at 10 µM, stronger effect = higher value
[20] = glucagon-like peptide 1 release enhancers, primary assay, NCI-H716 cell line, NPC library (AID 1117341;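 active = compound raises GLP1 secretion from the human gut endocrine cells, with no numeric limit stated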); details: NCI-H716 cells, at 10 µM, stronger effect = higher value
[21] = HCT116 colon cancer cell growth inhibition, primary screen, CellTiter-Glo luminescence, NPC library (AID 1117342;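 active = compounds that lower survival of HCT116 colon cancer cells in the luminescence readout, no numeric limit stated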); details: at 20 µM (top of the series)
[22] = CellTiter-Glo luminescent readout of SW480 viability loss, NPC library primary (AID 1117343;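 active = compounds that lower viability of the colon cancer cells in the luminescence readout, with no numeric limit stated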); details: CellTiter-Glo luminescence; at 20 µM (top of the series)
[23] = decreased DLD-1 cellular survival, CellTiter-Glo luminescent readout, NPC compound collection, primary HTS (AID 1117346;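 active = compounds that lower survival of DLD-1 colon cancer cells in the luminescence readout, no cutoff given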); details: DLD-1 viability, CellTiter-Glo luminescence; at 20 µM (top of the series)
[24] = MELAS cybrid survival, CellTiter-Glo 48 h, stronger effect = higher value
[25] = Rieske KO mouse fibroblast survival, CellTiter-Glo 72 h

Cn1cc(C2=C(c3c4n(c5ccccc35)CCN(C(N)=S)C4)C(=O)NC2=O)c2ccccc21
liver cell % of control [1]: 94.5% | parasite % of control [1]: 22.4% (inactive) | percent of negative control (+Dex) [2]: 110% (inactive) | z-score [2]: -0.965 | EGFP object count [3]: 36.5 | EGFP/DsRed ratio [3]: 0.211 (inactive) | fraction signal [4]: -0.007 (inactive)

Cn1cc(C2=C(c3c4n(c5ccccc35)CCC(CN)CC4)C(=O)NC2=O)c2ccccc21 (stereo not given)
liver cell % of control [1]: 127% | parasite % of control [1]: 42.3% (inactive) | percent of negative control (+Dex) [2]: 94% (inactive) | z-score [2]: -0.165 | EGFP object count [3]: 30.5 | EGFP/DsRed ratio [3]: 0.0801 (inactive) | fraction signal [4]: -0.003 (inactive)

Cn1cc(C2=C(c3cn(CCCCC(=N)N)c4ccccc34)C(=O)NC2=O)c2ccccc21
liver cell % of control [1]: 133% | parasite % of control [1]: 22.6% (inactive) | percent of negative control (+Dex) [2]: 98% (inactive) | z-score [2]: 0.29 | EGFP object count [3]: 10.5 | EGFP/DsRed ratio [3]: 0.2 (inactive) | fraction signal [4]: 0.0055 (inactive)

Fc1ccc(-c2ncn(C3CCNCC3)c2-c2ccnc(Oc3ccccc3)n2)cc1
liver cell % of control [1]: 73.1% | parasite % of control [1]: 120% (inactive) | percent of negative control (+Dex) [2]: 102% (inactive) | z-score [2]: 0.6 | z-score [5]: 0.255 (inactive) | z-score [6]: 0.32 (inactive) | fraction signal [4]: -0.004 (inactive) | z-score [7, 24]: -0.224 (inactive) | z-score [7, 25]: -0.286

Cn1cc(C2=C(c3cn(C)c4cc(C(=O)O)ccc34)C(=O)NC2=O)c2ccccc21
liver cell % of control [1]: 145% | parasite % of control [1]: 38.3% (inactive) | percent of negative control (+Dex) [2]: 99% (inactive) | z-score [2]: 0.65 | EGFP object count [3]: 2.5 | EGFP/DsRed ratio [3]: 0.485 (inactive) | fraction signal [4]: 0.0035 (inactive)

COc1cc(F)c(F)c(F)c1C(=O)c1cnc(NC2CCN(S(C)(=O)=O)CC2)nc1N
liver cell % of control [1]: 92.2% | parasite % of control [1]: 450% (inactive) | percent of negative control (+Dex) [2]: 122% (inactive) | z-score [2]: 0.18 | EGFP object count [3]: 3 | EGFP/DsRed ratio [3]: 0.21 (inactive) | fraction signal [4]: -0.0095 (inactive)

CCNC(=O)C1CCCN2C(=O)CCC(NC(=O)C(Cc3ccc(OP(=O)(O)O)cc3)NC(C)=O)C(=O)N12 (stereo not given)
liver cell % of control [1]: 95% | parasite % of control [1]: 44.7% (inactive) | percent of negative control (+Dex) [2]: 102% (inactive) | z-score [2]: 0.145 | EGFP object count [3]: 6 | EGFP/DsRed ratio [3]: 0.215 (inactive) | fraction signal [4]: -0.0005 (inactive)

CS(=O)(=O)CCNCc1ccc(-c2ccc3ncnc(Nc4ccc(OCc5ccccc5)c(Cl)c4)c3c2)o1
growth inhibition [8]: 76% (active) | inhibition [9]: 4% (inactive) | inhibition [10]: -7% (inactive) | growth inhibition [11]: 101% (active) | liver cell % of control [1]: 113% | parasite % of control [1]: 73.2% (inactive) | percent of negative control (+Dex) [2]: 73.5% (inactive) | z-score [2]: -1.31 | z-score [5]: -0.785 (inactive) | z-score [6]: 2.12 (inactive) | fraction signal [4]: -0.0085 (inactive) | outcome [12]: inactive | outcome [13]: inactive | outcome [14]: inactive | outcome [15]: inactive | z-score [7, 24]: -0.588 (inactive) | z-score [7, 25]: -0.304

Fc1ccc(-c2ncn(C3CCNCC3)c2-c2ccnc(Oc3ccc(F)c(F)c3)n2)cc1
liver cell % of control [1]: 83% | parasite % of control [1]: 166% (inactive) | percent of negative control (+Dex) [2]: 106% (inactive) | z-score [2]: 1.34 | z-score [5]: 0.595 (inactive) | z-score [6]: 0.167 (inactive) | fraction signal [4]: 0.003 (inactive) | z-score [7, 24]: -0.134 (inactive) | z-score [7, 25]: -0.514

Fc1ccc(-c2ncn(C3CCNCC3)c2-c2ccnc(Oc3ccc(Cl)cc3)n2)cc1
liver cell % of control [1]: 79.3% | parasite % of control [1]: 63.5% (inactive) | percent of negative control (+Dex) [2]: 103% (inactive) | z-score [2]: 0.58 | z-score [5]: 0.16 (inactive) | z-score [6]: -0.186 (inactive) | fraction signal [4]: -0.006 (inactive) | z-score [7, 24]: 0.00888 (inactive) | z-score [7, 25]: -0.374

CCCc1ccc(C(=O)O)cc1
nuclear beta-catenin stimulation ([16]; at 10 µM): -2% (inactive) | nuclear beta-catenin stimulation ([16]; stimulation, at 2 µM): 2.4% | insulin secretion stimulation [17]: 0.6% (inactive) | viability decrease [18]: -19.9% (inactive) | tube area decrease [19]: 0.8% (inactive) | GLP1 secretion stimulation [20]: 1.1% (inactive) | inhibition of viability [21]: 7.9% (inactive) | viability decrease (inhibition) [22]: 12.9% (inactive) | viability decrease (inhibition) [23]: 11.8% (inactive)

CS(=O)(=O)CCNCc1ccc(-c2ccc3ncnc(Nc4ccc(OCc5ccccc5)c(Br)c4)c3c2)o1
liver cell % of control [1]: 107% | parasite % of control [1]: 127% (inactive) | percent of negative control (+Dex) [2]: 82% (inactive) | z-score [2]: -0.54 | z-score [5]: 0.135 (inactive) | z-score [6]: 2.09 (inactive) | fraction signal [4]: 0.0015 (inactive) | z-score [7, 24]: 0.203 (inactive) | z-score [7, 25]: -0.567

Cc1[nH]nc2c1N=C(c1ccccc1Cl)c1cc([N+](=O)[O-])ccc1N2
liver cell % of control [1]: 92.3% | parasite % of control [1]: 32.5% (inactive) | percent of negative control (+Dex) [2]: 104% (inactive) | z-score [2]: -1.15 | fraction signal [4]: -0.0135 (inactive)

CCCCCCCCCCOCC(O)CN (stereo not given)
nuclear beta-catenin stimulation ([16]; at 10 µM): 49.7% (active) | nuclear beta-catenin stimulation ([16]; stimulation, at 2 µM): -0.2% | insulin secretion stimulation [17]: 4.5% (inactive) | viability decrease [18]: 91.1% (active) | tube area decrease [19]: 65% (active) | GLP1 secretion stimulation [20]: -3.3% (inactive) | inhibition of viability [21]: 84.7% (active) | viability decrease (inhibition) [22]: 102% (active) | viability decrease (inhibition) [23]: 98.4% (active)

COc1ccc2ncn(-c3cc(O[C@H](C)c4ccccc4Cl)c(C(N)=O)s3)c2c1
liver cell % of control [1]: 108% | parasite % of control [1]: 124% (inactive) | percent of negative control (+Dex) [2]: 77.5% (inactive) | z-score [2]: -2.52 | z-score [5]: 0.63 (inactive) | z-score [6]: -1.39 (inactive) | fraction signal [4]: -0.0045 (inactive) | z-score [7, 24]: -0.983 (inactive) | z-score [7, 25]: 0.0827

O=C(O)c1ccc(Oc2nccc(-c3c(-c4ccc(F)cc4)ncn3C3CCNCC3)n2)cc1
liver cell % of control [1]: 104% | parasite % of control [1]: 117% (inactive) | percent of negative control (+Dex) [2]: 97% (inactive) | z-score [2]: -0.04 | z-score [5]: -0.625 (inactive) | z-score [6]: 0.424 (inactive) | fraction signal [4]: 0.0015 (inactive) | z-score [7, 24]: -0.0801 (inactive) | z-score [7, 25]: -0.396

O=S(=O)(CCNCc1ccc(-c2ccc3ncnc(Nc4ccc(OCc5cccc(F)c5)c(Cl)c4)c3c2)o1)c1ccccc1
liver cell % of control [1]: 108% | parasite % of control [1]: 102% (inactive) | percent of negative control (+Dex) [2]: 96.5% (inactive) | z-score [2]: -0.355 | z-score [5]: -0.37 (inactive) | z-score [6]: 3.07 (inactive) | fraction signal [4]: -0.004 (inactive) | z-score [7, 24]: 0.171 (inactive) | z-score [7, 25]: -0.45

From PubChem BioAssay
